Data from publication PMC4336329 (PLoS ONE, 2015).
Screen size: about 310,000 compounds; about 2,200 (0.71%) showed an effect of 50% or more. Effects have a minus sign here. What follows is part of a selection rich in strong results, with near analogues and random picks from the rest.

What follows are compounds tested against human ether-à-go-go-related gene (hERG) potassium channel (human, UniProt Q12809) (assay: primary screen, population patch clamp on CHO cells stably expressing hERG; higher = less effect of the substance).
human ether-à-go-go-related gene (hERG) potassium channel, sequence (Q12809 whole entry, looked up): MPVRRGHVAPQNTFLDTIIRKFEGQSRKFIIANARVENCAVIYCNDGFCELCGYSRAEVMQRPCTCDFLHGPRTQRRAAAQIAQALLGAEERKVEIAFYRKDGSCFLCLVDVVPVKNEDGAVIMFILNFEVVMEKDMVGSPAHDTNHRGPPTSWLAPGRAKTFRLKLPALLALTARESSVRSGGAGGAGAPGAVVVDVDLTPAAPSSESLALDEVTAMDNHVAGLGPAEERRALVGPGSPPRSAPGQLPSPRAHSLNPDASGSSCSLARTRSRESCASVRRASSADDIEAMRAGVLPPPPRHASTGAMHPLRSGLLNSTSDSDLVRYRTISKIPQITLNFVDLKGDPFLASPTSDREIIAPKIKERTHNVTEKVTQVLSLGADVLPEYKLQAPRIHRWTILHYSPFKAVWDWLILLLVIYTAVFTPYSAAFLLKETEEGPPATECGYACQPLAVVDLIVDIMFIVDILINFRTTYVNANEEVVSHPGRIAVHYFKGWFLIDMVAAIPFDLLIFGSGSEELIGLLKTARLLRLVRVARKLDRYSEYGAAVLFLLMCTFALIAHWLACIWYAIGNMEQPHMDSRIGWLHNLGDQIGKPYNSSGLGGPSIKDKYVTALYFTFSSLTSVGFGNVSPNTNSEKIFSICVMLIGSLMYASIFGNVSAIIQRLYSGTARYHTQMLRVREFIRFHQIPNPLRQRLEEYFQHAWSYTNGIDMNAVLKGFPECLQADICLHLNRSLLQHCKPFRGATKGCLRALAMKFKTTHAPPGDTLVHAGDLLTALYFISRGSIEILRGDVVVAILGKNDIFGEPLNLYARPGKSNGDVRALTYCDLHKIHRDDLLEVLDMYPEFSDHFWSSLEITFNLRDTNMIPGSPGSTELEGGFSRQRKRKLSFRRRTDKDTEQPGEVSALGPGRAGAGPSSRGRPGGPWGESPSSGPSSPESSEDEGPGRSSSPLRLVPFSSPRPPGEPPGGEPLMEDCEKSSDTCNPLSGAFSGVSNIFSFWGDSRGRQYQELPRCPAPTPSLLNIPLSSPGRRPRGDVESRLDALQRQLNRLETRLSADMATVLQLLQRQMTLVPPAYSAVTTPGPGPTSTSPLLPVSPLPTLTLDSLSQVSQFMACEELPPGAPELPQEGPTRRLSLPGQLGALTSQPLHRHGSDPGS
In the case of `Cc1cc(CSc2ccccc2C(=O)O)on1`, the “hERG current change (%, negative = inhibition) at 1uM” value was 11.6%. In the case of `O=C(NCCc1ccccc1)/C(=C\c1ccc([N+](=O)[O-])cc1)NC(=O)c1ccco1`, the “hERG current change (%, negative = inhibition) at 1uM” value was -59%. In the case of `COc1ccc(S(=O)(=O)N(CC(=O)NCc2cccnc2)Cc2ccccc2)cc1`, the “hERG current change (%, negative = inhibition) at 1uM” value was -51.2%. In the case of `Cc1cccn2c(=O)c3cc(C(=O)NCCN4CCOCC4)n(C)c3nc12`, the “hERG current change (%, negative = inhibition) at 1uM” value was 9.82%. `CCCN1CCC[C@@H]2Cc3nc(N)ncc3C[C@H]21.Cl` was tested, and the “hERG current change (%, negative = inhibition) at 1uM” value was 8.86%. For `Cc1ccc(Nc2nc(NCCCN3CCOCC3)nc(N)c2[N+](=O)[O-])cc1C`, the “hERG current change (%, negative = inhibition) at 1uM” value was 4.15%. In the case of `COCCn1c(SCC(=O)N2CC(=O)Nc3ccccc32)nc2ccccc2c1=O`, the “hERG current change (%, negative = inhibition) at 1uM” value was -3.74%. For `COc1ccc2[nH]c(C)c(CCN(Cc3cccs3)C(=S)Nc3ccccc3)c2c1`, the “hERG current change (%, negative = inhibition) at 1uM” value was 6.37%. With `COc1ccc(C(=O)OCCc2sc[n+](CC(=O)c3ccccc3)c2C)cc1.[Br-]` the “hERG current change (%, negative = inhibition) at 1uM” value was 9.69%. For `O=[N+]([O-])c1cc([N+](=O)[O-])c(Oc2cc(Cl)cc(Cl)c2)cc1NN1CCCCC1`, the “hERG current change (%, negative = inhibition) at 1uM” value was 11.6%. `COc1cccc(C(=O)NC2CCCN(C3Cc4ccccc4C3)C2)c1OC` (stereo not drawn) was tested, and the “hERG current change (%, negative = inhibition) at 1uM” value was 0.941%. `CC(=O)c1c(C)nn(CCC(=O)O)c1C` was tested, and the “hERG current change (%, negative = inhibition) at 1uM” value was 12.2%. With `Cc1nnc(C)c2c(C)n(C(c3ccccc3)c3ccccc3)c(C)c12` the “hERG current change (%, negative = inhibition) at 1uM” value was -65.7%. `O=C(NCCc1ccc(Cl)cc1)c1cccnc1` was tested, and the “hERG current change (%, negative = inhibition) at 1uM” value was 9.38%. With `O=C(NCC(c1ccco1)N1CCCC1)c1ccccc1Sc1ccc(C(F)(F)F)cc1[N+](=O)[O-]` (stereo not drawn) the “hERG current change (%, negative = inhibition) at 1uM” value was 4.07%. With `COc1cccc(CC2(CO)CCCN(Cc3cn(C)c4ccccc34)C2)c1` (stereo not drawn) the “hERG current change (%, negative = inhibition) at 1uM” value was -54.8%. For `Clc1cccc(OCCN2CCOCC2)c1.O=C(O)C(=O)O`, the “hERG current change (%, negative = inhibition) at 1uM” value was 5.84%. For `CO/N=C/c1ccc(N2CCN(C(=O)c3ccc(F)cc3)CC2)c([N+](=O)[O-])c1`, the “hERG current change (%, negative = inhibition) at 1uM” value was -78.1%. For `Cc1cccc2cc(CN(Cc3cccs3)Cc3nnnn3Cc3ccccc3)c(=O)[nH]c12`, the “hERG current change (%, negative = inhibition) at 1uM” value was -3.15%. With `O=C(Cc1csc(NC(=O)Nc2cccc(Cl)c2)n1)NCc1cccnc1` the “hERG current change (%, negative = inhibition) at 1uM” value was -44.2%. In the case of `Cc1[nH]c2ccccc2c1C(=O)CN1CCN(C/C=C/c2ccccc2)CC1`, the “hERG current change (%, negative = inhibition) at 1uM” value was -50.4%. With `COc1ccc(CNC(=O)C2CC(c3cccc([N+](=O)[O-])c3)=NO2)cc1` (stereo not drawn) the “hERG current change (%, negative = inhibition) at 1uM” value was 5.46%. `NC(=O)NCCCC(NC(=O)c1ccc(C#CC2(O)CCCCC2)cc1)C(=O)O` (stereo not drawn) was tested, and the “hERG current change (%, negative = inhibition) at 1uM” value was 8.16%. For `CCc1ccc(NC(=O)CCn2nc(C)c(S(=O)(=O)N3CCCCC3)c2C)cc1`, the “hERG current change (%, negative = inhibition) at 1uM” value was 4.67%. `CCOC(=O)c1c(NC(=S)Nc2ccccc2)sc2c1CCN(CC)C2` was tested, and the “hERG current change (%, negative = inhibition) at 1uM” value was -80.2%. For `CSc1cccc(CN2CCC(CO)(Cc3cccc(C(F)(F)F)c3)CC2)c1`, the “hERG current change (%, negative = inhibition) at 1uM” value was -35.9%. With `Cl.N=c1n(CCN2CCCCC2)c2ccccc2n1CC(O)COc1ccccc1` (stereo not drawn) the “hERG current change (%, negative = inhibition) at 1uM” value was -32.7%. `Cc1cccc(NC(=O)/C(=C\c2cccs2)NC(=O)c2ccccc2)c1` was tested, and the “hERG current change (%, negative = inhibition) at 1uM” value was -65.1%. In the case of `CCCCCCCCCCOC(=O)Cn1c(COc2cccc(OC)c2)[n+](C)c2ccccc21.[Cl-]`, the “hERG current change (%, negative = inhibition) at 1uM” value was -37.3%. `Cc1cc(N)n(-c2cc(C)c3ccccc3n2)n1` was tested, and the “hERG current change (%, negative = inhibition) at 1uM” value was 9.59%. `Cc1ccc(NC(=O)c2cc(NC(=O)C3CC=CCC3C(=O)O)ccc2N2CCOCC2)cc1Cl` (stereo not drawn) was tested, and the “hERG current change (%, negative = inhibition) at 1uM” value was 5.76%. For `CC1CC(C)CN(C(=S)Nc2ccc(OC(F)F)cc2)C1` (stereo not drawn), the “hERG current change (%, negative = inhibition) at 1uM” value was -45.1%. `Cc1cccc(C)c1NC(=O)CNC(=O)c1ccc(N2CCCC2)c([N+](=O)[O-])c1` was tested, and the “hERG current change (%, negative = inhibition) at 1uM” value was -2.53%. `CCOc1cc(N2CCOCC2)c(OCC)cc1NC(=O)Cn1nc(C)c([N+](=O)[O-])c1C` was tested, and the “hERG current change (%, negative = inhibition) at 1uM” value was 6.15%. For `COc1ccc(C2NC(=O)c3ccccc3O2)cc1OC` (stereo not drawn), the “hERG current change (%, negative = inhibition) at 1uM” value was 8.88%. In the case of `O=C(NCCN1C(=O)C2C3C=CC(C3)C2C1=O)Nc1ccccn1` (stereo not drawn), the “hERG current change (%, negative = inhibition) at 1uM” value was 5.7%. For `OCCC1CN(Cc2nc(-c3ccc(F)cc3)cs2)CCN1CCc1ccccc1` (stereo not drawn), the “hERG current change (%, negative = inhibition) at 1uM” value was -69.3%. `C=CCN(c1ccccc1)S(=O)(=O)c1cccc(C(=O)NCC(c2ccccc2OC)N2CCCC2)c1` (stereo not drawn) was tested, and the “hERG current change (%, negative = inhibition) at 1uM” value was -12.9%. `COc1ccc(N2CCN(C(=O)c3cccc(NC(=O)c4ccco4)c3)CC2)cc1` was tested, and the “hERG current change (%, negative = inhibition) at 1uM” value was -8.07%. With `CCOC(=O)c1c(NC(=O)C2C3C=CC(C3)C2C(=O)O)sc2c1CCC(CC)C2` (stereo not drawn) the “hERG current change (%, negative = inhibition) at 1uM” value was 14%. In the case of `O=C(Nc1c(C(=O)N2CCOCC2)oc2ccccc12)c1cccc([N+](=O)[O-])c1`, the “hERG current change (%, negative = inhibition) at 1uM” value was 11.4%. For `Cl.Nc1nc(N2CCCCC2)nc2ccccc12`, the “hERG current change (%, negative = inhibition) at 1uM” value was -15.9%. For `CC1CCCCC1NC(=O)CCNS(=O)(=O)c1ccc(Cl)cc1` (stereo not drawn), the “hERG current change (%, negative = inhibition) at 1uM” value was 7.29%. With `O=c1c2cc(NC(=S)NCCN3CCCCCC3)ccc2nc2n1CCCCC2` the “hERG current change (%, negative = inhibition) at 1uM” value was 7.57%. `CC1(C)CC2(CC(c3ccccc3)Oc3cc(O)ccc32)NC(=S)N1` (stereo not drawn) was tested, and the “hERG current change (%, negative = inhibition) at 1uM” value was 6.06%. With `COc1ccc2c3c(c(=O)oc2c1OCC(=O)O)CCCC3` the “hERG current change (%, negative = inhibition) at 1uM” value was 23.8%. `COc1ccc(C(=O)c2coc3ccc(O)c(CN4CCOCC4)c23)cc1` was tested, and the “hERG current change (%, negative = inhibition) at 1uM” value was 1.63%. `OC(COC(c1ccc(F)cc1)c1ccc(F)cc1)CN1CCc2ccccc2C1` (stereo not drawn) was tested, and the “hERG current change (%, negative = inhibition) at 1uM” value was -9.74%. In the case of `COc1cccc(N2CCN(CC(=O)c3c(C)[nH]c4ccccc34)CC2)c1`, the “hERG current change (%, negative = inhibition) at 1uM” value was -10.9%. `CC(=O)Nc1cccc(NC(=O)CSc2nnc3ccc(-c4cccnc4)nn23)c1` was tested, and the “hERG current change (%, negative = inhibition) at 1uM” value was 13.1%. With `N#Cc1ccc(C2=CC(=O)C[C@H](c3ccc(Cl)cc3)C2)cc1` the “hERG current change (%, negative = inhibition) at 1uM” value was -51.9%. For `Cc1cc([N+](=O)[O-])nn1CC(=O)NNC(=S)Nc1ccc([N+](=O)[O-])cc1`, the “hERG current change (%, negative = inhibition) at 1uM” value was 11.8%. `O=C(O)C1=C[C@H](C2CC2)C[C@H](OCCCCO)O1` was tested, and the “hERG current change (%, negative = inhibition) at 1uM” value was 12.3%. `CCOC(=O)c1cc2c(=O)n3ccccc3nc2n(CC2CCCO2)c1=NC(C)=O` (stereo not drawn) was tested, and the “hERG current change (%, negative = inhibition) at 1uM” value was 16.6%.
